From PubChem
TDP1 inh: inhibitors of human tyrosyl-DNA phosphodiesterase TDP1 | Q9NUW8 | recombinant TDP1, AlphaScreen DNA substrate cleavage | Potency, µM (titrated, usually from 130 µM), hits mostly inhibitors | 350,000 tested, 0.28% active | AID 485290; also: nearly all actives have a fitted effect of over 40% in size
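AlphaScreen read-out: signal falls as enzyme removes the 3' tyrosine-FITC from a 5'-biotinylated DNA oligo (15 nM, 5 min, RT). Enzyme was E. coli-made recombinant Tdp1 at 1 nM, exposed to compound for 15 min beforehand; beads 10 ug/ml, 10 min.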
DT40 TDP1 CPT: DT40-hTDP1 cell growth loss with CPT; chicken DT40 Tdp1-/-;hTDP1 cells + 20 nM CPT, ATP luminescence, 48 h; 420,000 tested, 12% active; AID 686979; Potency, µM (titrated, usually from 46.2 µM), actives largely listed as inhibitors; also: nearly all actives have a fitted effect of over 55% in size
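Chicken DT40 Tdp1-/- cells stably complemented with human TDP1 were seeded at 400 cells/well in medium containing 20 nM camptothecin, exposed to pin-transferred compounds, and grown at 37 °C for at least 48 hr. Viability was read as ATP luminescence.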
ClpP mod: qHTS Assay for Activators of ClpP; purified B. subtilis ClpP, FRET peptide cleavage, 20 min; ATP-dependent Clp protease proteolytic subunit (Bacillus subtilis (strain 168)), P80244; Potency, µM (doses to about 57.5 µM); AID 651965, 2013; 340,000 tested, 1.9% active; active = well fitted falling curve with a large enough effect; inconclusive = small, poorly fitted or top-dose-only effect; inactive = no such curve, though single readings can be large or run the other way; also: the source files actives as falling curves though it sought activators and does not explain the sign; nearly all actives have a fitted effect of over 65% in size
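Buffer: 100 mM Tris/HCl pH8, 100 mM KCl, 0.05% low protease BSA, 2.5% glycerol, 0.01% Tween-20. ClpP 10 microg/mL final; 20 min RT; delta FRET normalized to ADEP and DMSO controls.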
TDP1 cell noCPT: qHTS for Inhibitors of human tyrosyl-DNA phosphodiesterase 1 (TDP1): qHTS in cells in absence of CPT; DT40 Tdp1-/- hTDP1 cells, no CPT, ATP luminescence, 48 h; Potency, µM (titrated, usually from 46.2 µM), actives largely listed as inhibitors; 420,000 tested, 15% active; also: nearly all actives have a fitted effect of over 55% in size
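A cellular qHTS used chicken DT40 cells lacking endogenous Tdp1 but carrying stably transfected human TDP1. Compounds were applied without camptothecin, and cell growth kinetics were judged by ATP-dependent luminescence after ≥48 hr.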
A number is an active result; n = inactive; u = inconclusive; x = no result given; [ ] = remark or other dose. A selection: hits, their analogues and other compounds. The true share with any hit is near 17%. Unless noted, calls follow the shape of the dose curve; as a rule, active = well fitted curve in the direction sought with a large enough effect; inconclusive = small, poorly fitted or top-dose-only effect, or another doubt; inactive = no such curve, though single readings can be large; an effect the other way counts as inactive or inconclusive.

SMILES | TDP1 inh | DT40 TDP1 CPT | ClpP mod | TDP1 cell noCPT
CCOC(=O)c1cc(-c2ccccc2)n(CC(=O)Nc2cc(OC)cc(OC)c2)c1C | n | 20.6µM | n | 16.4µM
COc1ccc(C(=O)CC(=O)C(=O)Nc2ccc(C)c(Cl)c2)cc1 | x | u | n | 16µM
CC1(C)CC(=O)C(N=Nc2ccc(C(F)(F)F)cc2[N+](=O)[O-])=C(O)C1 | n | 29µM | x | 23µM
CCC(=NCCc1c(C)[nH]c2ccccc12)C1=C(O)CC(c2ccccc2)CC1=O (stereo not drawn) | n | 4.1µM | n | 2.9µM
COC(=O)[C@]12CCCCC=C1N(CCC1=CCCCC1)C(=O)[C@H](CC(=O)N1CCOCC1)C2 | x | u | n | u
O=C(Nc1ccc2nc(SCCOc3ccccc3Cl)sc2c1)c1ccc2c(c1)OCO2 | n | u | u | u
Cc1ccc2c(c1)C1CN(C)CCC1N2S(=O)(=O)c1ccccc1F (stereo not drawn) | n | n | n | n
Cc1ccc(C(C#N)c2ccc(C(=O)c3ccc(F)cc3)cc2)cc1 (stereo not drawn) | x | 23µM | n | 8.2µM
CCOc1cccc(CNCCO)c1OCc1ccc(Cl)cc1 | n | u | n | u
Cc1ccc2cccc(OCc3cccc([N+](=O)[O-])c3)c2n1 | x | n | x | n
O=C(CCN1CCOCC1)N/N=C/c1cc(Br)cc(Br)c1O | n | 6.5µM | x | 18µM
N=c1c(S(=O)(=O)c2ccccc2)cc2c(=O)n3ccccc3nc2n1CC1CCCO1 (stereo not drawn) | n | u | u | u
Fc1ccc(CNc2ncnc3onc(-c4ccc(F)cc4)c23)cc1 | n | 18µM | n | 23µM
Nc1[nH]c(=S)nc2nnsc12 | x | 11.2µM | n | 11.2µM
CC(=O)N1CCCc2cc(S(=O)(=O)N3CCC(N(C)C(C)C)CC3)ccc21 | n | n | n | n
COc1cc(/C=C/C(=O)Nc2nnc(CC(C)C)s2)cc(OC)c1OC | n | u | 35.5µM | u
Cc1ccc(C(=O)OC(C)C(=O)c2cc(C)c(C)cc2C)o1 (stereo not drawn) | 56.2µM | u | n | n
COc1ccc(/C=N/NC(C)(C)C)c(OC)c1 | n | u | x | n
CCOc1ccccc1CNC(=O)C1CCN(c2nc3ccccc3o2)CC1 | n | 18µM | n | u
C/C(=N\NC(=O)Cn1c(C)nc2ccccc21)c1cccs1 | n | 14.6µM | n | 20.6µM
CCCC/C=C/C(NC(=O)c1ccc(C(F)(F)F)cc1)c1ccccc1 (stereo not drawn) | n | x | x | x
CCOC(=O)c1cc(-c2ccccc2)n(-c2cccc(C(=O)N(CC)c3ccccc3)c2)c1C | n | 14.6µM | n | 18.4µM
CC(C)OC(=O)/C(=C/c1ccco1)c1ccccc1 | n | n | x | n
Cc1cccn2c(=O)c3cc(C#N)c(=O)n(Cc4cccnc4)c3nc12 | n | n | 2.8µM | n
CCN1CCc2c(sc(-n3cccc3)c2C(C)NC(=O)Nc2cc(Cl)c(OC)cc2OC)C1 (stereo not drawn) | n | 18µM | n | 18µM
SMILES | TDP1 inh | DT40 TDP1 CPT | ClpP mod | TDP1 cell noCPT
O=C(Nc1ccc(-c2cn3ccccc3n2)cc1)c1cccs1 | u | 18µM | x | 15µM
COC(=O)CSc1cc(C)nc2ccc(OC)cc12 | n | n | n | n
N#C/C(=C/c1cccc(O)c1)C(=O)NCc1ccc(Cl)cc1 | x | u | x | 16µM
COc1ccccc1C(=O)NC(=O)COC(=O)Cn1cnc2c1c(=O)n(C)c(=O)n2C | n | n | x | n
CN1CCN(C(=O)C2=C[C@@H](C3CC3)C[C@@H](OCc3ccc(CO)cc3)O2)CC1 | n | n | n | n
O=C(NCC1CCCN1S(=O)(=O)c1ccccc1)c1cccc(Cl)c1 (stereo not drawn) | n | u | n | u
O=C(N[C@@H]1c2ccccc2C2(CCN(C(=O)c3ccc4c(c3)OCCO4)CC2)[C@H]1O)c1cccnc1 | x | u | x | n
O=C(NNC(=O)c1ccccc1OCc1ccccc1Cl)c1csc(N2CCOCC2)n1 | n | u | n | u
CCOc1cc(C(c2c(C)[nH]n(-c3ccccc3)c2=O)c2c(C)[nH]n(-c3ccccc3)c2=O)ccc1O | n[12.3 µM] | u | n | 5.17µM
Cc1ccccc1NC(=O)C1CC(=O)N(c2ccccc2F)C1 (stereo not drawn) | n | n | 14.1µM | n
CCc1ccc(CNC(=O)C2CCCN(S(=O)(=O)N(CC)c3ccccc3)C2)cc1 (stereo not drawn) | n | u | n | u
CCc1ccc(NC(=O)Cn2c(SCc3ccc(C)cc3)nc3ccncc32)cc1 | n | u | n | u
CCCCN1C(=O)NC(c2ccc(OC)cc2)C(C(=O)OCc2ccccc2)=C1C (stereo not drawn) | x | u | n | n
COc1cc(C2C=C(C(=O)O)Nc3ncnn32)ccc1O (stereo not drawn) | n | n | n | n
Cc1ccc(SCc2nc3ccccc3n2CC(=O)Nc2ccc(Cl)cc2)cc1 | n | 21µM | n | u
CCCN(CCC)S(=O)(=O)c1ccc(N2CCCC2=O)c([N+](=O)[O-])c1 | n | u | n | n
CC(C)CC1NC(=O)N(CC(=O)N(C)C2CCCCC2)C1=O (stereo not drawn) | n | n | n | n
C#CC[N+](C)(C)C(C#Cc1ccccc1)CC=C (stereo not drawn) | n | 12µM | n | 18µM
C=CCN(Cc1ccc(OC)c(OC)c1)C(=O)c1cc2cc(F)ccc2[nH]1 | x | 13µM | n | u
Cc1nn(C)cc1NC(=O)CCSc1nc(-c2ccco2)cc(C(F)(F)F)n1 | n | n | n | u
O=C(O)c1ccccc1SC1CC(=O)N(c2cccc3ccccc23)C1=O (stereo not drawn) | n | 1.84µM | x | 2.59µM
COc1ccc(CNC(=O)c2sc3nc[nH]c(=O)c3c2C)cc1 | n | n | 40µM | n
COc1ccc(O[C@H]2C=C[C@@H](c3ccccc3)O[C@H]2CO/N=C\C[C@@H]2C=C[C@H](OC(C)=O)[C@H](COC(C)=O)O2)cc1 | n[21 µM] | x | x | x
COc1ccc(CN(CC(=O)NCC2CCCO2)C(=O)CCC(=O)Nc2nccs2)cc1 (stereo not drawn) | n | n | x | n
Cc1ccc(Cc2c(-c3ccc(F)cc3)nc3ccc(Br)cn23)cc1 | x | u | n | u
SMILES | TDP1 inh | DT40 TDP1 CPT | ClpP mod | TDP1 cell noCPT
CN(Cc1ccccc1)C(=O)c1[nH]cnc1C(=O)Nc1ccc(Cl)cc1 | n | u | n | 23µM
O=C(NCCc1csc(-c2ccc(C(F)(F)F)cc2)n1)c1ccc(F)c(F)c1 | n | x | n | x
CCOC(=O)[C@]12CCCC=C1N(Cc1ccc3c(c1)OCO3)C(=O)[C@H](CC(=O)N1CCCCC1)C2 | x | 13µM | n | 15µM
O=C(Nc1ccc(F)c(Cl)c1)c1cc(C2CCCCN2C(=O)CCCc2ccccc2)on1 (stereo not drawn) | x | u | n | 18µM
CCCCC(=O)Nc1cccc(-c2nnc(-c3ccccc3)o2)c1 | n | 23µM | n | 23µM
COc1cc(C(=O)Nc2sc3c(c2C(=O)NCc2ccco2)CCCC3)cc(OC)c1OC | n | u | n | 21µM
